Compound activity from PubChem BioAssay.
NPR1 antag – human Npr1 receptor antagonism. P16066. HEK293 hNpr1 GloSensor cGMP, ANP-stimulated luminescence. Potency, µM (titrated, usually from 46.3 µM), inactives show at the top dose activity change, negative = inhibition, usual class: inhibitors. 1.6% of 76,000 active; calls by dose curve; further: on the % scale 0 is the no-effect control and ±100 the full control effect; nearly all actives have a fitted effect of over 60% in size
Target sequence (P16066 whole entry, looked up): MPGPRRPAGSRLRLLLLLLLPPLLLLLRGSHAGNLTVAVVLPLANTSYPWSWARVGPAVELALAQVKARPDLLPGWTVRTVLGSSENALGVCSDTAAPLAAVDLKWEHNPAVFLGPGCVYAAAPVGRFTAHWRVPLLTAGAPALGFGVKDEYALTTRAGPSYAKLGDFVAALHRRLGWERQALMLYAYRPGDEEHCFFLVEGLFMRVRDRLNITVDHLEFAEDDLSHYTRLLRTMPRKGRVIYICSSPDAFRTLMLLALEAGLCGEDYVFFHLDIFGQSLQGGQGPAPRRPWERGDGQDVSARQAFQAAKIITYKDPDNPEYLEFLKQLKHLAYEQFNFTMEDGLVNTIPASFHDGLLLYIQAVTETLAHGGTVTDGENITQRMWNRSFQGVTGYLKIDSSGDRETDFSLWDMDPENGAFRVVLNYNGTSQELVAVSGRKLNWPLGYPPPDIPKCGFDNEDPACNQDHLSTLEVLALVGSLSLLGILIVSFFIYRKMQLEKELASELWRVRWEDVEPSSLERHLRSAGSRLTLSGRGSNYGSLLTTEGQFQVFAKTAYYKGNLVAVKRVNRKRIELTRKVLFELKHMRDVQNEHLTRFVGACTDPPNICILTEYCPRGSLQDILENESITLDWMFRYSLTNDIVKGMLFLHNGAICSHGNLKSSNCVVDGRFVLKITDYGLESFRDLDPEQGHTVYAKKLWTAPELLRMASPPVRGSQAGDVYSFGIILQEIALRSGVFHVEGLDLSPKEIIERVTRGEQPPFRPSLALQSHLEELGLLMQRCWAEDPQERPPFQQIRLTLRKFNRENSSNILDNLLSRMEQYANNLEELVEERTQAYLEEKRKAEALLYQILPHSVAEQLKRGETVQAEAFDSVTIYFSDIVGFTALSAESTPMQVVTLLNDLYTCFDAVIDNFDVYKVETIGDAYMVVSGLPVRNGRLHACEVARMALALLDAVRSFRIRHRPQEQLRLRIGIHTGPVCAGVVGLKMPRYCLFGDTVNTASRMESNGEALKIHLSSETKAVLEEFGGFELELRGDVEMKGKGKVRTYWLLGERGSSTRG
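HEK293 cells stably expressing human Npr1 and cGMP GloSensor pGS-40F, loaded 2 h with 2% GloSensor reagent, given compound 30 min at room temperature. Luminescence read before and 20 min after 0.1 nM hNppA.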
HEK cytotox – HEK 293 cell cytotoxicity | Potency, µM (top dose mostly 115 µM), without a hit: at the highest dose activity change, negative = cytotoxicity, most hits filed as inhibitors | AID 1345083 | HEK 293 viability, ATP luminescence (CellTiter-Glo), 48-72 h | 6.6% of 94,000 active; further: on the % scale 0 is the no-effect control and ±100 the full control effect; nearly all actives have a fitted effect of over 60% in size
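Luminescence from cellular ATP, measured with CellTiter-Glo, indicates HEK 293 viability. Cells plated at 250 cells/well are treated with compound for 48 or 72 hr at 37 degree Celsius before reagent addition.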
FLuc inh-1 – inhibitors of firefly (Photinus pyralis) luciferase; P08659; purified P. pyralis luciferase, luminescence, biochemical; AID 1347043; 2.5% of 76,000 active; Potency, µM (highest dose often 115 µM), hits mostly inhibitors; further: on the % scale 0 is the no-effect control and ±100 the full control effect; nearly all actives have a fitted effect of over 65% in size
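Biochemical qHTS: compound (6-point titration) added to 10uM D-luciferin plus 10uM ATP in Tris acetate pH 7.5 buffer with Mg, Tween-20 and BSA, then purified enzyme at 10nM; light output imaged.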
3T3 cytotox – cytotoxic compounds in NIH 3T3 cells; NIH 3T3 viability, CellTiter-Glo ATP luminescence, 48-72 h; Potency, µM (highest dose often 96.7 µM), for the others: at the top dose activity change, negative = cytotoxicity, most hits filed as inhibitors; 4.3% of 94,000 active; AID 1345082; further: on the % scale 0 is the no-effect control and ±100 the full control effect; nearly all actives have a fitted effect of over 55% in size
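Cytotoxicity was measured by CellTiter-Glo ATP luminescence after 48 or 72 h compound exposure at 37 °C. Mouse NIH 3T3 fibroblasts were seeded at 400 cells/well and dosed by 23 nL pin transfer.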
FLuc SDR no ATP – firefly luciferase binding stabilization, ATP absent; shares compounds with FLuc inh-1; Purified FLuc-C-HiBiT, Nano-Glo HiBiT luminescence, no ATP; Potency, µM (doses to about 32.7 µM), inactives show top-dose activation (signal gain), actives largely listed as activators; 7.8% of 1,300 active; AID 1963318; further: nearly all actives have a fitted effect of over 55% in size
FLuc SDR ATP – binders stabilizing firefly luciferase, plus ATP; shares compounds with FLuc inh-1; purified FLuc-C-HiBiT + ATP, HiBiT complementation luminescence; Potency, µM (highest dose often 32.7 µM), for inactives: at the highest dose activation (gain of signal), hits mostly activators; 8.7% of 1,300 active; AID 1963319;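 further: signal reports ligand binding via conformational change of the enzyme rather than luciferase catalysis; % of control where 0% means no effect; nearly all actives have a fitted effect of over 55% in size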
FLuc inh-2 – firefly luciferase enzyme inhibition; shares compounds with FLuc inh-1; Potency, µM (top dose mostly 32.7 µM), for inactives: at the highest dose activity change, negative = inhibition, actives largely listed as inhibitors; purified FLuc-C-HiBiT enzyme, luciferin luminescence; 42% of 1,300 active; further: on the % scale 0 is the no-effect control and ±100 the full control effect; nearly all actives have a fitted effect of over 70% in size
Starred values were filed as active, the others as inactive; i = inactive; ? = inconclusive; . = no result shown; [ ] = dose if it differs, or a comment. Rows were chosen to be rich in hits. Some 11% of all compounds tested hit in one or more screens of this group. Unless noted, the call rests on the fitted dose curve; in most records, active means well fitted curve in the direction sought with a large enough effect; inconclusive means small, poorly fitted or top-dose-only effect, or another doubt; inactive means no such curve, though single readings can be large; an effect the other way counts as inactive or inconclusive. Potency means the concentration at half of the fitted maximal effect.

SMILES	NPR1 antag	HEK cytotox	FLuc inh-1	3T3 cytotox	FLuc SDR no ATP	FLuc SDR ATP	FLuc inh-2
CNC(=O)c1cc(C)nc2onc(C3CCCN3[S+](=O)([O-])c3ccccc3)c12 (stereo unspecified)	.	-9%	.	-10%	.	.	.
CN(C)c1cccc(-c2cnc(NC(=O)c3ccncc3)c3c2CCO3)c1	-3%[70.6 µM]	?	i	-25%[138 µM]	.	.	.
Cc1ccc(CNC(=O)c2ccc3c(c2)CN(Cc2cnn(C)c2C)CCO3)cc1	?	?	i	-9%	14%	8%	-7%
C[C@@H]1CN(c2cnc3ccccc3n2)CC[C@@]1(O)C1CCC1	?	?	4µM*	?	22%	17%	?
CN1CCN(C(=O)C2CCc3nnc(-c4cccc(C(F)(F)F)c4)n32)CC1 (stereo unspecified)	.	-10%	.	-19%	.	.	.
O=C(Nc1ccccc1-c1nc2ccccc2s1)c1cc(Cl)cc(Cl)c1	.	.	.	.	10%	9%	2%
Cn1ncc2c(C(=O)NCC(F)F)cc(-c3ccccc3C(F)(F)F)nc21	.	-9%	.	?	.	.	.
COCCN1C(=O)[C@@H]2C[C@@H](CN2Cc2ccc(OC(F)(F)F)cc2)Oc2ccccc21	10%	?	i	?	.	.	.
Cc1cccc(C(=O)N2CCCCCC2c2nnc(-c3ccccc3)o2)c1 (stereo unspecified)	4%	?	i	?	.	.	.
Cc1ccc(-c2cc(N)n(-c3ccc(C)cc3)n2)cc1	.	.	.	.	23%	14%	?
Cc1[nH]cnc1CN1CCc2nc(C(=O)Nc3cccc(C(F)(F)F)c3)oc2CC1	-4%[70.6 µM]	?	i	?	.	.	.
O=C(C1CCCN1C(=O)c1ccc(C(F)(F)F)cc1)N1CCC(c2nc3ccncc3[nH]2)C1 (stereo unspecified)	.	-3%	.	i	.	.	.
COc1ccc(CCN2Cc3cc(NC(=O)c4cccc(F)c4)ccc3OC(C)C2=O)cc1 (stereo unspecified)	-14%	?	i	?	.	.	.
COc1ccc(CNC(=O)CN2C(=O)NC(c3ccc(Cl)cc3)C3=C2COC3=O)cc1 (stereo unspecified)	-16%	?	i	?	.	.	.
COCCN1CCC2(C1)CN(C)c1ccc(C(=O)Nc3ccn(C)n3)cc12 (stereo unspecified)	.	.	.	.	?	?	10µM*
Clc1cccc(-c2nc3ccccc3s2)c1	.	.	.	.	19%	16%	8.8µM*
COc1ccc(C(C)NC(=O)c2noc(-c3ccc(C)cc3)n2)cc1OC (stereo unspecified)	?	?	i	-6%	.	.	.
Cc1ccc(-c2noc([C@@H]3Cc4nc[nH]c4CN3C(=O)Nc3cccc(F)c3)n2)cc1	?	79µM*	10µM*	?	16%[49.3 µM]	14%[49.3 µM]	?
CC(C)c1ccc(NC(=O)c2ccc(CN3C(=O)NC4(CCOCC4)C3=O)cc2)cc1	10µM*	?	2µM*	40µM*	?	?	3.5µM*
c1ccc(-c2nc3ncccc3[nH]2)cc1	0%[70.6 µM]	?	?	-29%[174 µM]	.	.	.
CCc1ccccc1NC(=O)c1cc2c(=O)[nH]c(C)cn2n1	-5%	-3%	13µM*	i	17%	13%	?
CN1CCN(c2ccc(-c3cc4c(ccn4C)c(C(=O)NCC4CCC(=O)N4)n3)cc2)CC1 (stereo unspecified)	1%	40µM*	10µM*	28µM*	18%	12%	?
CCc1ccc(-n2nc(CO)c(C(=O)NC)n2)cc1	.	.	.	.	?	19%	?
Cc1nnc2ccc(N3CCC(NC(=O)Cc4ccc(F)cc4)CC3)nn12	.	i	.	-17%	.	.	.
COc1ccc2ccc(OCc3nc(C(=O)N(C)CC(C)O)co3)cc2c1 (stereo unspecified)	?	?	i	?	.	.	.
Cc1ccc(-n2ncc3c(N4CCC(Cc5ccccc5)CC4)ncnc32)cc1	.	.	.	.	16%	16%	-17%
